The source of these data is PubChem BioAssay (NCI).

This is part of a sample that, as a whole, favours compounds with a hit. Of some 83,000 tested, about 20% had one in any assay.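 Percent growth is the endpoint: 0 to 100 indicates growth inhibition (40 means 60% inhibition), 0 means no net growth, and negative values indicate cell death.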 Unmarked numbers belong to inactive results. Calls of active or inactive are those of the source. How the source made its calls: active means growth percent below 10; inactive means the rest.

Test systems include T-47D breast; BT-549 breast; SW-620 colon; MCF7 breast; HCT-116 colon; HCC-2998 colon; KM12 colon; MDA-MB-435 melanoma.
Assay in all cases: NCI-60 one-dose screen, 48 h (100 = growth as untreated, 0 = no growth, -100 = all killed)
Details in all cases: 10 µM unless noted

Turning to `Cc1cc(C)c(-c2c(C)cc(C)cc2CBr)c(CBr)c1`, the growth with T-47D breast was 69.8%; in the assay with BT-549 breast it was 79.2%; in the assay with SW-620 colon, 78.5%; with MCF7 breast, 67.1%; in the assay on HCT-116 colon, 49.4%; with HCC-2998 colon, 103%. In the assay with KM12 colon, the growth is 80.3%.
As for `COc1ccc(NC(=O)CSc2nnc(-c3cc(-c4ccc(S(N)(=O)=O)cc4)nc4ccccc34)n2-c2ccccc2)cc1`, the growth in the assay with T-47D breast is 58.2%; in the assay on MDA-MB-435 melanoma, 92.2%; with SW-620 colon, 97.6%; in the assay with MCF7 breast, 78.8%; in the assay on HCT-116 colon it was 73.9%; in the assay with HCC-2998 colon, 101%.
For `O=c1oc2ccccc2c(Cl)c1Cl`, the growth is 43.1% in the assay on T-47D breast; 52% in the assay with MDA-MB-435 melanoma; 48.9% in the assay on SW-620 colon; 34% in the assay with MCF7 breast; 32.5% in the assay on HCT-116 colon; 93.1% with HCC-2998 colon. Also, in the assay on KM12 colon, the growth is 83.6%.
Regarding `COc1ccc(C(=O)COc2ccc(/C=C3\Oc4ccccc4C3=O)cc2)cc1`, the growth in the assay on T-47D breast was 73.8%; in the assay with BT-549 breast, 114%; with SW-620 colon it was 110%; with MCF7 breast, 115%; in the assay with HCT-116 colon it was 92.9%; with KM12 colon, 107%.
Regarding `Cn1cc(-c2csc(-c3ccccc3)n2)c2cccnc21`, the growth with T-47D breast is -45.4% [100 µM] (active); in the assay on MDA-MB-435 melanoma it was -45.2% [100 µM] (active); with SW-620 colon, -34.1% [100 µM] (active); in the assay on MCF7 breast it was -44.7% [100 µM] (active); in the assay with HCT-116 colon, -76.9% [100 µM] (active); with HCC-2998 colon it was -79.3% [100 µM] (active). Moreover, in the assay on KM12 colon, the growth was -68.6% [100 µM] (active).
For `COc1ccc(C2=Nc3c(N)ncnc3NC(c3ccc4c(c3)OCO4)C2)cc1` (stereo unspecified), the growth with T-47D breast is 80.3%; in the assay on MDA-MB-435 melanoma it was 94.2%; in the assay on SW-620 colon it was 85.5%; in the assay with MCF7 breast it was 76.1%; in the assay with HCT-116 colon, 74.2%; with HCC-2998 colon, -6.86% (active). In addition, in the assay with KM12 colon, the growth was 95.8%.
For `CCOC(=O)/C=C/c1cc2cc(-c3csc4ccccc34)ccc2[nH]1`, the growth with T-47D breast is 55%; in the assay with MDA-MB-435 melanoma, -10.4% (active); with SW-620 colon, 46.4%; in the assay on MCF7 breast it was 34.6%; in the assay with HCT-116 colon, 60.1%; in the assay on HCC-2998 colon, 33.4%. Besides, in the assay with KM12 colon, the growth was 23.2%.
On to `N#Cc1nc(C#N)c(Sc2ccccc2)c(Sc2ccccc2)c1Sc1ccccc1`, for which the growth in the assay on T-47D breast was -71.7% (active); in the assay on MDA-MB-435 melanoma, -14.2% (active); in the assay with SW-620 colon, -67.2% (active); with MCF7 breast, -72.1% (active); in the assay with HCT-116 colon, -30.7% (active); in the assay with HCC-2998 colon, -85.4% (active). In addition, the growth with KM12 colon was -85.2% (active).
`COc1cc(/C=N/NC(=O)Cn2c(C(C)C)nc3ccccc32)ccc1O`: the growth with T-47D breast is 94%; in the assay on MDA-MB-435 melanoma, 100%; in the assay on SW-620 colon, 95.7%; with MCF7 breast, 95.1%; with HCT-116 colon it was 82.4%; in the assay with HCC-2998 colon, 103%. In addition, the growth with KM12 colon was 97.6%.
Turning to `CSc1n(Cc2ccc3ccccc3c2)c(C)c[n+]1Cc1ccc2ccccc2c1`, the growth in the assay with T-47D breast was 0.45% (active); with BT-549 breast it was -23.4% (active); in the assay with SW-620 colon, 0.772% (active); in the assay with MCF7 breast it was -62.8% (active); with HCT-116 colon, -0.907% (active); in the assay with HCC-2998 colon it was -91.1% (active). Moreover, the growth in the assay with KM12 colon is -82.5% (active).
With `CCN(CC)CCn1nc2c3c(cccc3c1=O)-c1ccccc1-2`, the growth in the assay with T-47D breast was 9.48% (active); with BT-549 breast, 59.3%; with SW-620 colon, 14.3%; with MCF7 breast, 4.36% (active); in the assay on HCT-116 colon, 16.3%; with HCC-2998 colon, 34.7%. Also, the growth in the assay on KM12 colon is 34%.
For `CC(C)CCC[C@@H](C)[C@H]1CC[C@H]2[C@@H](Nc3ccc(O)cc3)CCC[C@]12C`, the growth with T-47D breast was -15.8% (active); in the assay on MDA-MB-435 melanoma, 100%; in the assay on SW-620 colon it was 114%; with MCF7 breast, 56.1%; with HCT-116 colon, 84.8%; in the assay on HCC-2998 colon it was 122%. In addition, in the assay on KM12 colon, the growth was 87.9%.
Regarding `CN(C)CCCn1c(=O)c2ccccc2c2ccccc21`, the growth in the assay on T-47D breast is 87.9%; in the assay with MDA-MB-435 melanoma, 89%; in the assay with SW-620 colon, 42.8%; in the assay on MCF7 breast, 58.4%; in the assay with HCT-116 colon, 26.5%; with HCC-2998 colon it was 68.2%. The growth in the assay with KM12 colon was 75.8%.
For `Nc1cc2c3c(cccc3c1)C(=O)N(CCN1CCCC1)C2=O`, the growth in the assay on T-47D breast is 18%; in the assay on BT-549 breast, 74.7%; in the assay on SW-620 colon, 20.3%; with MCF7 breast, 6.93% (active); in the assay on HCT-116 colon, 17.4%; in the assay with HCC-2998 colon it was 44.1%. Also, in the assay on KM12 colon, the growth was 34.7%.
As to `Cn1c2c(c3ccc(Cl)c(Cl)c31)C(C#N)C1(CCNCC1)NC2=O` (stereo unspecified), the growth in the assay on T-47D breast is 46.8%; with BT-549 breast, 45%; in the assay with SW-620 colon, 30.5%; in the assay on MCF7 breast, -12.3% (active); with HCT-116 colon, 13%; in the assay with KM12 colon, 31.7%.
As for `N=C1C(c2nc(-c3ccc(Br)cc3)cs2)=C(O)CN1CC1CCCO1` (stereo unspecified), the growth is 95.7% with T-47D breast; 106% with BT-549 breast; 60% in the assay with SW-620 colon; 78.4% in the assay on MCF7 breast; 25.7% in the assay on HCT-116 colon; 95.1% with HCC-2998 colon. In the assay with KM12 colon, the growth is 86.6%.
For `N#C/C(=C\c1ccc2c(c1)OCO2)n1nnc2cc(F)c(F)cc21`, the growth in the assay with T-47D breast is 20.6%; in the assay with MDA-MB-435 melanoma it was 3.37% (active); in the assay on SW-620 colon, 44.3%; with MCF7 breast it was 44.4%; in the assay with HCT-116 colon it was 47%; with HCC-2998 colon, 105%. The growth with KM12 colon is 47.4%.
